# According to PubChem BioAssay:
# Inconclusive results are not listed. Unmarked numbers belong to inactive results.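 Rule for the calls, unless noted: active = cell viability at or below a set limit in both duplicate runs, the limit being the all-compound median minus 4 SD (cut at about 23% in these data, passing the limit was not always enough); inconclusive = no clear call, values can overlap the other calls; inactive = the rest.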
# Assay: growth suppression of beta-catenin knockout HCT116, pilot screen, human colon tumor cells (AID 823);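 note: 0% = wells killed by 20 µM Hyamine and 100% = untreated DMSO cell wells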
# Settings: CellTiter-Glo, 60 h, at 10 µM, active compounds read low
row,SMILES,viability [%]
1,COC(=O)c1ccsc1NC(=O)C1=COCCO1,106
2,CC(=O)Oc1c(Cl)c(N2CCOCC2)c(OC(C)=O)c2ccccc12,70.4
3,Cc1ccc2nc(N3CCOCC3)c3nncn3c2c1,106
4,CC(C)n1c(C(O)c2ccccc2)nc2ccccc21 (stereo not given),97.6
5,C=CCNC(=O)c1cnc2n(c1=O)CCS2,103
6,COc1ccc(-c2nnc3ccc(SCC(=O)N4CCCC4)nn23)cc1,101
7,Cn1c(Cn2c(=O)sc3ccccc32)nnc1SCC(=O)NCCc1ccccc1,100
8,CC(C)OCCCNC(=O)c1cc2c(=O)n(C)c3ccccc3c2n1C,103
9,Cc1cc(-n2nc(C)cc2C)nc(NS(=O)(=O)c2ccccc2)n1,94.8
10,COC(=O)c1ccc(C2C(C(=O)Nc3ccc(C)cc3C)=C(C)Nc3ncnn32)cc1 (stereo not given),97.2
11,O=C(CC1NCCNC1=O)OCCCc1ccccc1 (stereo not given),99.1
12,CCOC(=O)Nc1ccc2c(c1)N(C(=O)N(CC)CC)c1ccccc1CC2,71.6
13,O=C(CSc1nnc2sc3ccccc3n12)NCc1ccc2c(c1)OCO2,104
14,Cc1nc2sc(C(c3ccc(C(C)C)cc3)N3CCN(CCO)CC3)c(O)n2n1 (stereo not given),97
15,CCOC(=O)c1ccc(NC(=O)CCC(=O)OC)cc1,96.8
16,CC(=NCCc1ccccc1)C1=C(O)CSC1=O,99.4
17,COC(=O)CN1C(=O)C(O)(CC(=O)c2ccc(Br)cc2)c2ccccc21 (stereo not given),92.4
18,Cn1c(=O)c2c(SCC(=O)NCc3ccco3)nc(CC(C)(C)C)nc2n(C)c1=O,72.5
19,CCn1c(C2CC(=O)N(c3cc(C)cc(C)c3)C2)nc2ccccc21 (stereo not given),87
20,CCN(CC)CCCN1C(=O)C(O)=C(C(=O)c2ccc(C)o2)C1c1cccs1 (stereo not given),97.5

row,SMILES,viability [%]
1,CCN(CC)S(=O)(=O)c1ccc(S(=O)(=O)N2CCN(CCC#N)CC2)cc1,99.6
2,CN(Cc1ccccc1)S(=O)(=O)c1ccc2[nH]c(=O)oc2c1,109
3,Cc1c(C(=O)NCc2ccc3c(c2)OCO3)sc2nc(-c3ccccc3)cn12,111
4,CC(=O)c1ccc(C(=O)Nc2ccc(N3CCOCC3)cc2)cc1,98.5
5,C=CCn1c(CSc2nc3ccccc3s2)nnc1SCC(=O)OCC,97.6
6,Cn1c(=O)[nH]c(=O)c2c1nc(NC1CCCCC1)n2CCO,102
7,Cc1cc(NC(=O)NC2(C(F)(F)F)Oc3ccc(Cl)cc3O2)no1 (stereo not given),32.6
8,O=C(CCc1nc2ccccc2[nH]1)N1CCN(C(=O)c2ccco2)CC1,101
9,COc1ccccc1-c1coc2cc(O)cc(O)c2c1=O,93.4
10,Cn1c(=O)c2c(SCC(=O)N3CCN(c4ccccc4)CC3)nc(C3CC3)nc2n(C)c1=O,82.5
11,CCC(C)NC(=O)c1cnc2n(c1=O)CCS2 (stereo not given),103
12,Cc1cccc(CSc2nnc(Cn3c(=O)sc4ccccc43)n2C)c1,86.4
13,COC(=O)NCC(c1cccnc1)N1CCN(c2ccccc2F)CC1 (stereo not given),95.6
14,COCCn1c(=O)[nH]c2cc(C(=O)NC3CCCCCC3)ccc2c1=O,93.7
15,O=C(c1ccc2nc(N3CCOCC3)sc2c1)N1CCN(C(=O)c2ccco2)CC1,105
16,COc1ccc(CCNC(=O)c2cc3ccccn3n2)c(OC)c1OC,112
17,Cc1nc2ccc(S(=O)(=O)NC(C(=O)NCc3ccco3)C(C)C)cc2s1 (stereo not given),101
18,CCOC(=O)c1c(C)oc2cc(Br)c(OC(C)C(=O)OCC)cc12 (stereo not given),85.4
19,Cc1cc(SCC(=O)c2ccccc2)n2nc(C)nc2n1,89.8
20,COc1ccccc1NC(=O)CSc1nc2ncccc2[nH]1,101

# Assay: growth suppression of PTEN-deleted HCT116, pilot screen, cell-based, HCT116 clonal line, CellTiter-Glo (AID 824;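 active = viability at or below 27.92% in each of two runs, the all-compound median minus 4 SD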;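 note: 0% = 20 µM Hyamine control and 100% = vehicle cell control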)
# Settings: 60 h, at 10 µM, active compounds read low
row,SMILES,viability [%]
1,COC(=O)c1ccsc1NC(=O)C1=COCCO1,102
2,CC(=O)Oc1c(Cl)c(N2CCOCC2)c(OC(C)=O)c2ccccc12,79
3,Cc1ccc2nc(N3CCOCC3)c3nncn3c2c1,96.1
4,CC(C)n1c(C(O)c2ccccc2)nc2ccccc21 (stereo not given),88.1
5,C=CCNC(=O)c1cnc2n(c1=O)CCS2,109
6,COc1ccc(-c2nnc3ccc(SCC(=O)N4CCCC4)nn23)cc1,99.5
7,Cn1c(Cn2c(=O)sc3ccccc32)nnc1SCC(=O)NCCc1ccccc1,105
8,CC(C)OCCCNC(=O)c1cc2c(=O)n(C)c3ccccc3c2n1C,97
9,Cc1cc(-n2nc(C)cc2C)nc(NS(=O)(=O)c2ccccc2)n1,94.3
10,COC(=O)c1ccc(C2C(C(=O)Nc3ccc(C)cc3C)=C(C)Nc3ncnn32)cc1 (stereo not given),92.9
11,O=C(CC1NCCNC1=O)OCCCc1ccccc1 (stereo not given),99.9
12,CCOC(=O)Nc1ccc2c(c1)N(C(=O)N(CC)CC)c1ccccc1CC2,71.3
13,O=C(CSc1nnc2sc3ccccc3n12)NCc1ccc2c(c1)OCO2,101
14,Cc1nc2sc(C(c3ccc(C(C)C)cc3)N3CCN(CCO)CC3)c(O)n2n1 (stereo not given),98.1
15,CCOC(=O)c1ccc(NC(=O)CCC(=O)OC)cc1,98.3
16,CC(=NCCc1ccccc1)C1=C(O)CSC1=O,96.3
17,COC(=O)CN1C(=O)C(O)(CC(=O)c2ccc(Br)cc2)c2ccccc21 (stereo not given),96.6
18,Cn1c(=O)c2c(SCC(=O)NCc3ccco3)nc(CC(C)(C)C)nc2n(C)c1=O,70.6
19,CCn1c(C2CC(=O)N(c3cc(C)cc(C)c3)C2)nc2ccccc21 (stereo not given),85
20,CCN(CC)CCCN1C(=O)C(O)=C(C(=O)c2ccc(C)o2)C1c1cccs1 (stereo not given),96.2

row,SMILES,viability [%]
1,CCN(CC)S(=O)(=O)c1ccc(S(=O)(=O)N2CCN(CCC#N)CC2)cc1,94.7
2,CN(Cc1ccccc1)S(=O)(=O)c1ccc2[nH]c(=O)oc2c1,96
3,Cc1c(C(=O)NCc2ccc3c(c2)OCO3)sc2nc(-c3ccccc3)cn12,103
4,CC(=O)c1ccc(C(=O)Nc2ccc(N3CCOCC3)cc2)cc1,99.6
5,C=CCn1c(CSc2nc3ccccc3s2)nnc1SCC(=O)OCC,101
6,Cn1c(=O)[nH]c(=O)c2c1nc(NC1CCCCC1)n2CCO,97.9
7,Cc1cc(NC(=O)NC2(C(F)(F)F)Oc3ccc(Cl)cc3O2)no1 (stereo not given),42.5
8,O=C(CCc1nc2ccccc2[nH]1)N1CCN(C(=O)c2ccco2)CC1,96.7
9,COc1ccccc1-c1coc2cc(O)cc(O)c2c1=O,92.6
10,Cn1c(=O)c2c(SCC(=O)N3CCN(c4ccccc4)CC3)nc(C3CC3)nc2n(C)c1=O,79.8
11,CCC(C)NC(=O)c1cnc2n(c1=O)CCS2 (stereo not given),103
12,Cc1cccc(CSc2nnc(Cn3c(=O)sc4ccccc43)n2C)c1,87.3
13,COC(=O)NCC(c1cccnc1)N1CCN(c2ccccc2F)CC1 (stereo not given),102
14,COCCn1c(=O)[nH]c2cc(C(=O)NC3CCCCCC3)ccc2c1=O,87.6
15,O=C(c1ccc2nc(N3CCOCC3)sc2c1)N1CCN(C(=O)c2ccco2)CC1,95.8
16,COc1ccc(CCNC(=O)c2cc3ccccn3n2)c(OC)c1OC,106
17,Cc1nc2ccc(S(=O)(=O)NC(C(=O)NCc3ccco3)C(C)C)cc2s1 (stereo not given),101
18,CCOC(=O)c1c(C)oc2cc(Br)c(OC(C)C(=O)OCC)cc12 (stereo not given),92
19,Cc1cc(SCC(=O)c2ccccc2)n2nc(C)nc2n1,87
20,COc1ccccc1NC(=O)CSc1nc2ncccc2[nH]1,98.2
